Bioassay records from PubChem BioAssay.
BJeLR lethal = kills HRASV12-expressing BJeLR cells; AID 1554; BJeLR (HRASV12) viability, CellTiter-Glo ATP luminescence, 48 h; 300,000 compounds, 0.17% hits; inhibition, % (test concentration not listed); in the data active = inhibition above about 50%
PrP UTR inh = suppresses PrP 5' UTR mRNA reporter expression. 340,000 compounds, 0.35% hits. AID 488862. inhibition, % (no concentration beside the values). cell-based PrP 5' UTR mRNA reporter, plate reader; in the data active = inhibition above about 52%; note: 0 = median of the neutral control wells
Sa RN4220 lethal = S. aureus RN4220 growth inhibition; OD600, 16 h; inhibition, % (no concentration beside the values); 330,000 compounds, 0.33% hits; AID 1259311; in the data active = inhibition above about 85%;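 note: plate controls were untreated cells for no effect and reference antibiotic for full effect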
ugtP null kill = compounds lethal to S. aureus RN4220 ugtP deletion mutant. OD600 growth, 16 h. growth inhibition, % (test concentration not listed). 330,000 compounds, 0.54% hits; in the data active = growth inhibition above about 68%;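 note: plate controls were untreated wells for no effect and antibiotic for full effect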
Yp Topo-I inh = inhibitors of Yersinia pestis topoisomerase I; Y. pestis Topo-I cleavage product accumulation, plate reader; activity, % at 10 µM; 360,000 compounds, 0.064% hits; AID 504884; in the data active = activity above about 50%, passing the limit was not always enough
PfHsp40 rescue = restores yeast growth despite PfHsp40 toxicity. S. cerevisiae expressing PfHsp40, growth rescue, ATP luminescence. growth rescue, % at 12.5 µM. 340,000 compounds, 0.68% hits; in the data active = growth rescue above about 28%, passing the limit was not always enough;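 note: yeast W303a lacking pdr1 and pdr3 grown in galactose medium; growth measured after three days at 30 °C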
* hit, by the source's call; nt = no result given. In the library only some 1.4% were active in any assay of this set; here they are far more common.

SMILES | BJeLR lethal | PrP UTR inh | Sa RN4220 lethal | ugtP null kill | Yp Topo-I inh | PfHsp40 rescue
c1ccc(-c2nnnn2-c2ccccc2)cc1 | 8 | -13 | 4 | 0 | 10 | -2
COc1c(O)cccc1C(O)C1CCN(CCc2ccc(F)cc2)CC1 (stereo not drawn) | nt | nt | 9 | 5 | nt | nt
CCc1ccc(-c2cn(C3CCCCC3)c(=S)[nH]2)cc1 | -2 | -28 | 27 | 11 | 19 | 91*
CCCn1nc(C(=O)N2CCN(S(=O)(=O)c3ccc(C)c(C)c3)CC2)c2ccccc2c1=O | nt | -3 | 5 | -1 | 18 | 69*
CC[C@]12C(=O)N(C)CC(C3C(=O)N(C)C(=O)C31)N2C(=O)c1ccc(C(C)(C)C)cc1 (stereo partly drawn) | nt | nt | 5 | 2 | nt | nt
CC(C)C1/C(=N/O)CC(c2ccccc2)NC1c1ccccc1 (stereo not drawn) | -1 | -8 | nt | nt | 3 | 49*
O=[N+]([O-])c1cc(F)c2cccnc2c1O | 0 | -7 | 30 | 23 | 0 | 73*
Cc1ccc(NC2=Nc3ccccc3N3C2=Nc2c(c(C)nn2-c2ccccc2)C3c2ccc(O)c(O)c2)cc1 (stereo not drawn) | nt | 1 | 69 | 98* | 7 | 1
COC(=O)C1=C(c2ccc(F)cc2OCc2ccccc2)CC2CCC1N2C(=O)NCc1ccccc1C(F)(F)F (stereo not drawn) | nt | nt | -2 | 7 | nt | nt
CC1CN(CCc2ccccc2)C(=O)C1CC(=O)NCc1ccccc1 (stereo not drawn) | nt | nt | 3 | 0 | nt | nt
COc1ccc(NC(=O)CN2CCN(CC(=O)Nc3ccc(F)cc3F)CC2)cc1 | 17 | -21 | 6 | 8 | 2 | 44*
Cc1ccc2c(c1C)-c1c(ccc(C)c1C)C(=O)C2=O | nt | -44 | nt | nt | 6 | 171*
CC(NC(=O)c1nc[nH]c1C(=O)NC(CCCCNC(=O)OC(C)(C)C)C(=O)OC(C)(C)C)C(=O)OC(C)(C)C (stereo not drawn) | nt | nt | 7 | -1 | nt | nt
COc1ccc(-c2ccc(OC)c(C3C4C=CCC[C@@]4(C)C(=O)N3Cc3ccccc3)c2)cc1OC (stereo partly drawn) | nt | nt | -7 | 3 | nt | nt
CN(C)CC(CCC(CN(C)C)C(O)(c1ccccc1)c1ccccc1)C(O)(c1ccccc1)c1ccccc1 (stereo not drawn) | 83* | nt | -6 | 4 | nt | nt
COC(=O)[C@@]12CCCCN1C(c1ccc(-c3ccccc3)cc1)C1C(=O)N(C)C(=O)C12 (stereo partly drawn) | nt | nt | -2 | -3 | nt | nt
Cn1cncc1C#Cc1ccc2cc(CCO)oc(=O)c2c1 | nt | -13 | -10 | 0 | -6 | 67*
O=C(NN=Cc1ccc([N+](=O)[O-])o1)c1cn(-c2ccccc2)nc1-c1ccccc1 | nt | nt | 100* | 99* | nt | nt
COc1cc2c(c(OC)c1OC)-c1c(cc3c(c1OC)OCO3)CC(C)[C@@](C)(O)C2 (stereo partly drawn) | nt | nt | 4 | -6 | nt | nt
O=C(CCCC(=O)Nc1cccc(Br)c1)N/N=C/c1cc([N+](=O)[O-])ccc1O | 8 | -1 | nt | nt | -13 | 0
CC[n+]1c(/C=C/C=C/c2ccc(N(C)C)cc2)sc2ccccc21 | 13 | 5 | 88* | 82* | -17 | 245*
O=[N+]([O-])c1ccc2[nH]nc(-c3ccccc3)c2c1 | 1 | -8 | -6 | -28 | -12 | 41*
Cc1ccc(CN2CCC3C=CCc4cccc(c43)C2)cc1 (stereo not drawn) | nt | nt | 1 | 5 | nt | nt
CC(C)(C)C(=O)OCOC(=O)C1N2C(=O)C(N=CN3CCCCCC3)C2SC1(C)C (stereo not drawn) | nt | nt | 1 | -4 | nt | nt
O=C(CSc1nnc(-c2ccc(Br)cc2)o1)Nc1cccc2ccccc12 | -15 | -3 | 3 | -25 | -3 | -1
SMILES | BJeLR lethal | PrP UTR inh | Sa RN4220 lethal | ugtP null kill | Yp Topo-I inh | PfHsp40 rescue
O=C(c1ccc([N+](=O)[O-])o1)N1CCc2ccccc2C1 | 1 | -8 | 9 | 2 | 4 | 53*
O=C(NN=Cc1coc2ccccc2c1=O)c1cc(Br)ccc1O | nt | nt | 5 | 7 | nt | nt
CCn1nc([N+](=O)[O-])c(C(C#N)c2nc3cc(C(F)(F)F)ccc3s2)c(Cl)c1=O (stereo not drawn) | 10 | -32 | 99* | 92* | -11 | 3
CCOC(=O)C1(Cc2cccc(Cl)c2)CCCN(C(=O)c2occc2C)C1 (stereo not drawn) | -5 | -9 | 10 | 6 | 28 | 122*
COc1ccc(OC)c(C=CC(=O)OCC(=O)Nc2ccc3c(c2)OCCO3)c1 | nt | nt | 10 | 5 | nt | nt
COC(=O)C1=C(c2ccc(OC(F)(F)F)cc2)CC2CCC1N2C(=O)NC1Cc2ccccc2C1 (stereo not drawn) | nt | nt | -4 | -21 | nt | nt
Cc1ccccc1NC(=S)c1nc2ccccc2[nH]1 | 12 | -48 | -6 | 6 | 6 | 17
